Records with an inconclusive call do not appear. The source made the active and inactive calls. Calls follow the shape of the dose curve; as a rule, active = well fitted cell-killing curve with a large enough effect; inconclusive = small, poorly fitted or top-dose-only effect; inactive = flat fitted curve, though single readings scatter.
Experiment: qHTS of pediatric cancer cell lines to identify multiple opportunities for drug repurposing: Primary screen for Rh18 cells (AID 1347102); also: nearly all actives have a fitted effect of over 65% in size
Conditions: Rh18 rhabdomyosarcoma viability, CellTiter-Glo luminescence, 48 h; series mostly up to 46 µM
Source text: Drug repurposing or repositioning has been offered as a strategy for drug development in oncology programs. This approach has special potential for childhood cancers and other rare or orphan diseases, where the expected return on new drug development has been a disincentive to pharmaceuticals.
In this project we exploit the poly-pharmacology of drugs to discover new indications via phenotypic screening of a panel of 19 well-characterized cell lines derived from solid tumors seen in children and adolescents. The goal is to identify approved drugs with previously unrecognized anticancer properties that has the potential to reveal new mechanisms and biological processes involved in carcinogenesis or drug resistance. We employed a titration-based paradigm (quantitative high-throughput screening or qHTS), where all compounds were tested at multiple concentrations for their effect on cell viability. Concentration-response curves (CRCs) were derived directly from the primary screen, and both potency and efficacy values were used to identify compounds with robust bioactivity profiles. We screened the NIH Chemical Genomics Center (NCGC) Pharmaceutical Collection (NPC) and Mechanism Interrogation Plate (MIPE) small molecule collections of approved and investigational compounds against these cell lines; and measured metabolically active cells after 48 hours of compound treatment as a proxy for cell viability.
Assay Submitter: Nathalia J. Martinez, National Center for Advancing Translational Sciences, National Institutes of Health, Rockville, MD, USA; email: natalia.martinez@nih.gov
[1] Shen, M et al. Quantitative high-throughput phenotypic screening of pediatric cancer cell lines identifies multiple opportunities for drug repurposing. Oncotarget 2017 Dec 19;9(4):4758-4772. PMID 29435139.
The cells were obtained from University of North Carolina (UNC), Pediatric Preclinical Testing Program (PPT), and Coriell Institute (CI).
qHTS cell viability assay:
Cells were assayed in growth media at a density of 500-1,000 cells/well. Five microliters of cells were dispensed into 1,536-well, white, solid-bottom, TC-treated plates (Greiner Bio One) using a multidrop dispenser and incubated at 37 degrees C, 5% CO2, under a humidified atmosphere for 5 hours. Twenty-three nanoliters of compounds and controls (neutral control DMSO or positive control bortezomib at final concentration of 2.3 µM) were subsequently transferred by Kalypsys pintool. For primary screens, the MIPE collection was tested at 11-point dilutions (final concentrations range from 0.78 nM to 46 µM) and the NPC collection at 8-point dilutions (final concentrations range from 0.59 nM to 46 µM). Compounds tested in follow-up screens were assayed at 11-point dilutions. Cells were incubated for 48 hours, followed by addition of 3 µL of CellTiter-Glo (Promega). After a 15 min incubation at room temperature, samples were analyzed for luminescence intensity using a ViewLux High-throughput CCD imager equipped with clear filters.

Row | SMILES | outcome
1 | CC(=O)Nc1ccc(OCCOCCOc2ccc(NC(C)=O)cc2)cc1 | inactive
2 | CCN(CC)CCc1nc(-c2ccccc2)no1 | inactive
3 | CC(CSC(=O)c1ccccc1)C(=O)N1C[C@@H](Sc2ccccc2)C[C@H]1C(=O)O (stereo not given in full) | inactive
4 | Cc1c(N(C)C)c(=O)n(-c2ccccc2)n1C | inactive
5 | O=C1c2ccccc2S(=O)(=O)N1CCCCN1CCN(c2ncccn2)CC1 | inactive
6 | O=C(O)CCC(=O)O | inactive
7 | CC(=O)N1C[C@H](O)C[C@H]1C(=O)O | inactive
8 | C[C@@H]1CCC[C@H](C)N1 | inactive
9 | Cc1c(C)c2c(c(C)c1OC(=O)c1cccnc1)CC[C@@](C)(CCC[C@H](C)CCC[C@H](C)CCCC(C)C)O2 | inactive
10 | O=C(O)Cn1c(C(=O)Nc2nc(-c3ccccc3Cl)cs2)cc2ccccc21 | inactive
11 | CN(C/C=C/C#CC(C)(C)C)Cc1cccc2ccccc12 | inactive
12 | CC1(C)S[C@@H]2[C@H](N=CN3CCCCCC3)C(=O)N2[C@H]1C(=O)O | inactive
13 | Cc1cccc(C(=O)O)c1O | inactive
14 | COc1ccc(-c2cc(=O)c3c(O)cc(O[C@@H]4O[C@H](CO[C@@H]5O[C@@H](C)[C@H](O)[C@@H](O)[C@H]5O)[C@@H](O)[C@H](O)[C@H]4O)cc3o2)cc1O | inactive
15 | CN[C@@H]1[C@@H](O)[C@@H](O[C@@H]2[C@H](O)[C@H](O[C@H]3OC(CN)=CC[C@H]3N)[C@@H](N)C[C@H]2N)OCC1(C)O (stereo not given in full) | inactive
16 | O=C(OOC(=O)c1ccccc1)c1ccccc1 | inactive
17 | C[C@@H](c1ncncc1F)C(O)(Cn1cncn1)c1ccc(F)cc1F (stereo not given in full) | inactive
18 | CC[N+](C)(CC)CCOC(=O)C1c2ccccc2Oc2ccccc21 | inactive
19 | O[C@@H]1CO[C@H]2[C@@H]1OC[C@@H]2O | inactive
20 | O=C(O)C(S)C(S)C(=O)O (stereo not given) | inactive

Row | SMILES | outcome
21 | CCOC(=O)[C@H](CCc1ccccc1)N[C@@H](C)C(=O)N1Cc2cc(OC)c(OC)cc2C[C@H]1C(=O)O | inactive
22 | CC1CCN(CCCC(=O)c2ccc(F)cc2)CC1 | inactive
23 | CN(C(=O)c1c(O)c2ccccc2n(C)c1=O)c1ccccc1 | inactive
24 | O=C(CCBr)N1CCN(C(=O)CCBr)CC1 | inactive
25 | CCc1cccc(CC)c1NC(=O)CN(CC(=O)O)CC(=O)O | inactive
26 | OC[C@@H](O)[C@@H](O)[C@H](O)[C@H](O)CO | inactive
27 | Cc1ccc(S(=O)(=O)NC(=O)NC2CCCCCCC2)cc1 | inactive
28 | CC[C@]12CCCN3CCc4c(n(c5ccccc45)[C@@](O)(C(=O)OC)C1)[C@@H]32 | inactive
29 | NC(=O)c1ccc([N+](=O)[O-])cc1Cl | inactive
30 | C[C@@H]1O[C@@H](OC[C@H]2O[C@@H](Oc3c(-c4ccc(O)c(O)c4)oc4cc(O)cc(O)c4c3=O)[C@H](O)[C@@H](O)[C@@H]2O)[C@H](O)[C@H](O)[C@H]1O | inactive
31 | O=C(/C=C/c1ccccc1)OCc1ccccc1 | inactive
32 | O=C(NCCCN1CCOCC1)c1ccc(Cl)cc1 | inactive
33 | CC1(c2ccccc2)OC(C(=O)O)=CC1=O (stereo not given) | inactive
34 | CCCCCCCC(=O)OCC(COC(=O)CCCCCCC)OC(=O)CCCCCCC | inactive
35 | CC1(C)[C@@H](OC(=O)CCC(=O)O)CC[C@]2(C)[C@H]3C(=O)C=C4[C@@H]5C[C@@](C)(C(=O)O)CC[C@]5(C)CC[C@@]4(C)[C@]3(C)CC[C@@H]12 | inactive
36 | O=C1C(c2[nH]c3ccccc3c2O)=Nc2ccccc21 | inactive
37 | C1CCN2C[C@@H]3C[C@@H](CN4CCCC[C@@H]34)[C@H]2C1 | inactive
38 | COc1cc(C(=O)NCCCCCC(=O)O)cc(OC)c1OC | inactive
39 | CC(=O)OCC(COC(C)=O)OC(C)=O | inactive
40 | COc1ccc(C(=O)NCc2ccc(OCCN(C)C)cc2)cc1OC | inactive

Source: PubChem BioAssay (NCATS)
